Hits are enriched below; roughly 2.3% of the tested compounds scored in any of these assays.
USP1-UAF1 inh: USP1/UAF1 (human) deubiquitinase inhibition; O94782; recombinant USP1/UAF1, Ub-Rhodamine cleavage fluorescence; Potency, µM (top dose mostly 57.1 µM), for inactives: top-dose activity change, negative = inhibition, usual class: inhibitors; actives 0.23% (n = 390,000); AID 743255; also: potency is read from the fitted curve at half-maximal effect; nearly all actives have a fitted effect of over 60% in size
Target sequence (O94782 whole entry, looked up): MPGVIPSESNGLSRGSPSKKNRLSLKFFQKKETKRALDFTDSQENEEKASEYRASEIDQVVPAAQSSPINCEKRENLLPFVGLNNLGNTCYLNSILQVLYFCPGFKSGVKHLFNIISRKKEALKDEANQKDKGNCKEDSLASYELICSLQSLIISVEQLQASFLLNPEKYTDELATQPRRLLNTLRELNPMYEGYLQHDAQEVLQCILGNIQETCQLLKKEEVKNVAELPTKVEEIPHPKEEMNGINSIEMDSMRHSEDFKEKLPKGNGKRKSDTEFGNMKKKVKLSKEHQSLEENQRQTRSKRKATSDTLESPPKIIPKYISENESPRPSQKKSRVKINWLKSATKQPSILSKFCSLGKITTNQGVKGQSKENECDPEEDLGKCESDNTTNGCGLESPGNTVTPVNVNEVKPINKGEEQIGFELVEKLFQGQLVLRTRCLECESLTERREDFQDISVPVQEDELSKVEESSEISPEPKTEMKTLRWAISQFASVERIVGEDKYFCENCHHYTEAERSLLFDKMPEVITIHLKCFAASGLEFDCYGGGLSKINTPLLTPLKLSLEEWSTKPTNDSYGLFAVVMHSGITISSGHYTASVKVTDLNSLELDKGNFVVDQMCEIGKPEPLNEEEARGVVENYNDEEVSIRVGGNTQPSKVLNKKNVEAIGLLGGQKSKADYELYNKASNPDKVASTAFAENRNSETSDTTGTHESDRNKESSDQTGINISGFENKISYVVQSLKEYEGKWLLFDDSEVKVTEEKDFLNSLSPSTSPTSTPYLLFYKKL
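In this screen, compounds sit with the deubiquitinase complex (1nM) for 15 min at room temperature before Ub-Rho is added at 150nM final. Fluorescence rise is then followed for 6 reads every 60 seconds.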
Tau fluor counter: counter-screen for tau fibril formation inhibitors; tau K18 P301L Alexa594 fluorescence, heparin fibrillization; Potency, µM (highest dose often 57.7 µM), inactives show at the top dose activity change, negative = decrease; actives 0.93% (n = 280,000); AID 1463; also: potency is read from the fitted curve at half-maximal effect; nearly all actives have a fitted effect of over 55% in size
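Human K18 P301L tau (15 uM unlabeled plus 0.24 uM Alexa 594-labeled, final) in 100 mM sodium acetate pH 7 was mixed with compound and 20 uM heparin and incubated 6 hr at 37 C.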
Tau FP inhib: blocks human tau fibril formation measured by polarization. K18 P301L tau heparin fibrillization, Alexa594 FP, 6 h. Potency, µM (series often up to 57.7 µM), for the others: top-dose activity, negative = inhibition, most hits filed as inhibitors. actives 0.39% (n = 280,000). P10636; also: potency is read from the fitted curve at half-maximal effect; nearly all actives have a fitted effect of over 55% in size
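Compound effects on tau fibrillization are measured by Alexa 594 fluorescence polarization (ex 555, em 632 nm). K18 P301L tau is used at 15 uM with 0.24 uM labeled tracer, and 20 uM heparin induces aggregation over 6 hr at 37 C.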
Coupling enz: coupling enzyme interference in Giardia aldolase counter-screen | actives 0.67% (n = 290,000) | coupling enzyme system counterscreen, AmpLite Red fluorescence | activity change, negative = inhibition, % at 58.2 µM, hits read low; in the data active = activity change below about -30%
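Fluorescence at 525 nm excitation and 598 nm emission measured inhibition of the coupled detection system without aldolase. Compounds (at 57.5 uM final) were preincubated 10 min at room temperature with coupling enzyme reagent before a 20 min substrate/AmpLite Red step.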
Tau ThT inhib: tau fibrillization inhibition (ThT binding); AID 1460; actives 2.1% (n = 270,000); recombinant tau K18 P301L (four-repeat tau fragment), heparin-induced fibrillization, ThT fluorescence; Potency, µM (highest dose often 57.4 µM), without a hit: at the top dose activity, negative = inhibition, actives largely listed as inhibitors; P10636; also: potency is read from the fitted curve at half-maximal effect; nearly all actives have a fitted effect of over 55% in size
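Recombinant human tau K18 fragment […] carrying P301L, 15 uM unlabeled plus 0.24 uM Alexa 594-labeled, was fibrillized with 20 uM heparin in 100 mM sodium acetate pH 7 for 6 hr at 37 C; 30 uM ThT fluorescence read after 1 hr.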
Active calls of the source: *; ? = inconclusive; . = no result given; [ ] = dose if it differs, or a comment. Unless noted, calls follow the shape of the dose curve; as a rule, active = well fitted curve in the direction sought with a large enough effect; inconclusive = small, poorly fitted or top-dose-only effect, or another doubt; inactive = no such curve, though single readings can be large; an effect the other way counts as inactive or inconclusive. % is scaled to controls: 0 for no effect and ±100 for the full control effect.

SMILES | USP1-UAF1 inh | Tau fluor counter | Tau FP inhib | Coupling enz | Tau ThT inhib
C=CCSc1nnc2nc3[nH]c4c(C)cccc4c3nn12 | -14% | -15% | 8% | 7 | 16µM*
CC(=O)C1=C(C)OC(N)=C(C#N)C1c1cc2cccc(C)c2nc1Cl (centres undefined) | -16% | -14% | -9% | -34* | ?
Cc1ccc(NC(=S)Nc2cccc3cnccc23)c(C)c1 | -14% | -13% | ? | -36* | ?
Cc1ccc(Nc2nc(C(N)=O)c(NC(=O)c3ccccc3Br)s2)cc1 | -18% | ? | 1% | . | ?
Cc1cc(N2CCN(C)CC2)nc2ccc(NC(=S)NC3CC3)cc12 | -21% | -5% | 0% | 3 | -12%
N#Cc1cc(Oc2cccc3cccnc23)c(-n2nnc3ccccc32)cc1C#N | ? | 16µM*[quencher] | -4% | -21 | -11%
Cc1ccc(/C=C2\Oc3cc(OCC(=O)NN)ccc3C2=O)o1 | -25% | . | . | 0 | .
O=c1c2oc3ccccc3c2n(Cc2ccccc2)c(=O)n1Cc1ccc2c(c1)OCO2 | -7% | -21% | -15% | . | -7%
CC1(OC(=O)c2cccs2)C(=O)C=C2C=C(c3ccc(C#N)cc3)OC=C2C1=O (centres undefined) | . | -12% | ? | -2 | 28µM*
CCCN(Cc1nnc(-c2cccs2)o1)C(=O)c1cccc(S(=O)(=O)N2CCOCC2)c1 | -10% | . | . | . | .
CCOc1ccc(Cc2n[nH]c(=S)n2N)cc1 | -20% | 4% | 5% | 0 | 10%
O=C(Cn1c(=O)c2ccccc2n2nncc12)Nc1cccc(F)c1 | -11% | -2% | -7% | . | 3%
COc1ccc(-c2ccc(/C=C3/C(=N)N4C=CSC4=NC3=O)o2)c([N+](=O)[O-])c1 | ? | ? | -16% | -3 | 1.8µM*
O=C(CC1N=C2c3ccccc3N=C(SCc3ccc(F)cc3)N2C1=O)NC1CCCCC1 (centres undefined) | -17% | -1% | -2% | . | -6%
C=CCNc1nc(-c2sc(NC(=O)CC)nc2C)cs1 | -6% | ? | -2% | 1 | ?
CCCCC1=CC2=CC(=O)C(C)(OC(=O)CC)C(=O)C2=CN1C1CCCCC1 (centres undefined) | ? | -5%[11.6 µM] | -6%[11.6 µM] | -19 | ?
Cn1c(-c2ccccc2)cc(=NNS(C)(=O)=O)c2cc(S(=O)(=O)O)ccc21 | -26% | . | . | . | .
O=C(NN=Cc1c[nH]c2ccccc12)NN=Cc1c[nH]c2ccccc12 | -20% | . | . | . | .
COc1ccccc1NC(=O)c1ccc2c(c1)N(CC#N)C(=O)C(C)(C)O2 | -9% | . | . | 1 | .
Cc1ccn2c(Nc3ccccc3)c(-c3c[nH]c4ccccc34)nc2c1 | -27% | 11µM*[quencher] | ? | . | ?
O=C(NC1CCCCC1)c1c[nH]c2ccc(S(=O)(=O)Nc3ccccc3F)cc2c1=O | -4% | ? | 28µM* | . | -11%
O=[N+]([O-])c1ccc(N=Cc2sc3ccccc3c2O)cc1 | -7% | -19% | 8% | 4 | 0.71µM*
CN(C)c1ccc(C(CNS(=O)(=O)c2ccc3ccccc3c2)c2c[nH]c3ccccc23)cc1 (centres undefined) | -5% | 8.9µM*[quencher] | 7% | -1 | -7%
COc1cc(C)c(/C=C/C(C)=C/C=C/C(C)=C/C(=O)O)c(C)c1C | -33% | ? | -11% | . | 25µM*
CCc1c(C)sc2nc3c(C(=O)N4CCOCC4)cc(C(=O)c4ccccc4O)cn3c(=O)c12 | -24% | -10% | -4% | 1 | -15%
SMILES | USP1-UAF1 inh | Tau fluor counter | Tau FP inhib | Coupling enz | Tau ThT inhib
COc1ccccc1CC(=O)Nc1ccc2nc(Nc3cccc(C(F)(F)F)c3)cc(C)c2c1 | ? | 6.3µM*[quencher] | -7% | . | -13%
CSc1nsc(/C=C/Nc2ccc(F)cc2)c1C#N | ? | -25% | -1% | -19 | ?
CC(=O)c1cccc(NC(=O)C(OC(=O)c2ccccc2NS(=O)(=O)c2cccs2)c2ccccc2)c1 (centres undefined) | -25% | ? | 18µM* | -2 | 13%
CCOc1ccc(NC(=O)c2c(NCc3cccnc3)sc3c2CCCC3)cc1 | -16% | -29% | -11% | . | ?
O=c1cc(-c2ccccc2)[nH]n1-c1nc2ccccc2[nH]1 | -20% | ? | ? | 5 | 25µM*
COC(=O)c1ccc(Nc2nc(-c3ccccc3Cl)nc3ccccc23)cc1 | -19% | ? | 13µM* | . | 11%
COc1ccc(NC(=O)Cn2c(SCc3cc(C)ccc3C)nc3ccncc32)c(OC)c1OC | ? | 8.9µM*[quencher] | -8% | . | ?
Nc1nn2c(C(F)(F)F)cc(=O)[nH]c2c1N=Nc1cccc(F)c1 | -16% | ? | -15% | 1 | 7.9µM*
CCCOc1ccc(C2C(C(=O)/C=C/c3ccco3)=C(O)C(=O)N2CCN2CCOCC2)cc1OC (centres undefined) | -18% | ? | -1% | -38* | ?
CCCCNC(=O)CSc1nc2ccccc2c(=O)n1CCNC(C)=O | -26% | -5% | -4% | -1 | -3%
Cc1ccc(NS(=O)(=O)c2ccccc2)c2c1CC(C)(C)O2 | -15% | -1% | -2% | -46* | 4%
Cc1cc(NC(=O)C(C)SCC(=O)Nc2ccccc2OC(F)F)no1 (centres undefined) | -4% | . | . | -1 | .
Cc1ccc(C=C2C=C(c3ccccc3)OC2=O)cc1 | -18% | . | . | . | .
C[C@@H]1CN([C@H](C)CO)C(=O)CCCn2cc(nn2)CO[C@H]1CN(C)C(=O)Nc1cccc2ccccc12 | -29% | . | . | . | .
O=C(COC(=O)c1ccccc1Cc1ccccc1)Nc1ccc(SC(F)F)cc1 | -18% | ? | 25µM* | 2 | 3%
CCc1ccccc1NC(=O)C(=O)NCCc1sc(-c2cccc(C)c2)nc1C | -27% | -2% | -1% | . | -15%
Oc1ccc(/C(Cc2ccccn2)=N\Nc2ccccc2)c(O)c1 | -9% | 11µM*[quencher] | 2% | 1 | ?
Cc1ccc(C(=O)Nc2nc3ccccc3c(=O)s2)cc1 | ? | -1% | -5% | 2 | -17%
CCOc1ccc(-c2csc(/C(C#N)=C\c3ccc(O)c([N+](=O)[O-])c3)n2)cc1 | ? | 7.1µM*[quencher] | ? | 0 | 1.3µM*
Cc1ccc(/C=C2\SC(=S)N(C3CCS(=O)(=O)C3)C2=O)o1 (centres undefined) | ? | -8% | 2% | -18 | ?
CN(C)c1ccc(NC(=O)Nc2csc3ccccc23)cc1 | ? | 7.1µM*[quencher] | -13% | 4 | 3.5µM*
COc1ccc(-n2c(=O)c(CCC(=O)N3CCN(c4ccccc4O)CC3)nc3ccccc32)cc1 | -7% | . | . | . | .
CCCCN(CCCNC(=O)c1cc(Nc2cccc(SC)c2)nc2ccccc12)Cc1ccccc1 | -18% | 1.8µM*[quencher] | ? | . | ?
